Our source for the outcome and AC50 values is PubChem BioAssay (EPA / NIEHS).

The nature of assay [1]: ATG_PBREM_CIS: Attagene CIS-FACTORIAL HepG2 Assay for human Phenobarbital-responsive Enhancer Module (PBREM) (AID 2282955). The note with it: HepG2 PBREM cis-reporter, Attagene multiplexed transcription; actives raise or lower the signal. The method in brief:
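Cells were transfected with cis-element reporter units and treated for 24 h, after which RNA was extracted and reporter transcripts measured by RT-PCR and capillary electrophoresis.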

Assay [2] addresses Paired box protein Pax-6 (Homo sapiens) (UniProt P26367). In words: ATG_Pax6_CIS: Attagene CIS-FACTORIAL HepG2 Assay for human Paired Box 6 (PAX6) (AID 2282956). The note with it: HepG2 CIS-FACTORIAL PAX6 reporter transcription, RNA readout; actives raise or lower the signal. The method in brief:
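DMSO-referenced bidirectional fits of reporter mRNA fluorescence; HepG2 with transient cis-promoter MRTUs, 24 h post-dose, RT-PCR plus capillary electrophoresis detection.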

Assay [3] is described as follows: ATG_PXRE_CIS: Attagene CIS-FACTORIAL HepG2 Assay for human Pregnane X Receptor Element (PXRE) (AID 2282957). Particulars: HepG2 Attagene CIS-FACTORIAL PXRE reporter, mRNA; actives raise or lower the signal. The method in brief:
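After a 24 h chemical incubation, total RNA from transfected HepG2 cells was reverse-transcribed and reporter cDNA amplified, FAM-labeled, HpaI-digested and sized by capillary electrophoresis. DMSO served as baseline for bidirectional curve fitting.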

The nature of assay [4]: ATG_PPRE_CIS: Attagene CIS-FACTORIAL HepG2 Assay for human Peroxisome Proliferator-activated Response Element (PPRE) (AID 2282958). The note with it: HepG2 PPRE cis-element reporter, Attagene transcription factor profiling; actives raise or lower the signal. The method in brief: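 In this cell-based multiplex, a PPRE cis element drives a reporter sequence in transiently transfected HepG2 cells. Following 24 h treatment, labeled cDNA amplicons are sized and quantified by capillary electrophoresis, with DMSO defining baseline.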

Assay [5] is described as follows: ATG_RORE_CIS: Attagene CIS-FACTORIAL HepG2 Assay for human RAR-related Orphan Receptor Element (RORE) (AID 2282959). Particulars: HepG2 Attagene cis-factorial RORE reporter, mRNA; actives raise or lower the signal. The method in brief:
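Endogenous factor activity at a cis response element is read as reporter transcript levels in HepG2 cells, 24 h post-dose. Transcripts are quantified by RT-PCR with capillary electrophoresis, and data fitted in both directions against DMSO.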

Assay [6] can be described thus: ATG_Sox_CIS: Attagene CIS-FACTORIAL HepG2 Assay for human SRY-box transcription factor (SOX) (AID 2282960). The note with it: HepG2 Attagene cis-factorial SOX reporter, mRNA; actives raise or lower the signal. The method in brief: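 Measures mRNA induction of a SOX1-associated reporter in HepG2 after 24 h dosing. Fluorescently labelled RT-PCR fragments are separated by capillary electrophoresis, and gain or loss relative to DMSO control is fitted.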

Assay [7] deals with Transcription factor Sp1 (Homo sapiens) (UniProt P08047). In words: ATG_Sp1_CIS: Attagene CIS-FACTORIAL HepG2 Assay for human Specificity Protein 1 (Sp1) (AID 2282961). Particulars: HepG2 Sp1 cis-reporter transcription, actives raise or lower the signal. An outline of the steps:
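Cells: HepG2, transiently transfected with cis-regulated multiplexed reporters. Exposure: 24 h. Detection: reporter transcripts amplified, fluorescently labeled, restriction-digested and sized by capillary electrophoresis. Analysis: bidirectional fit relative to DMSO.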

Assay [8] in a line: ATG_SREBP_CIS: Attagene CIS-FACTORIAL HepG2 Assay for human Sterol Regulatory Element Binding (SREBP) (AID 2282962). Particulars: HepG2 Attagene cis-factorial SREBP reporter, mRNA; actives raise or lower the signal. The method in brief:
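In this cis-format assay, HepG2 liver cells express reporters controlled by promoter elements responsive to native transcription factors. Exposure lasts 24 h; reporter mRNA fluorescence from capillary electrophoresis gives the signal, fitted bidirectionally against DMSO.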

The target in assay [9] is Signal transducer and activator of transcription 3 (Homo sapiens) (UniProt P40763). Description: ATG_STAT3_CIS: Attagene CIS-FACTORIAL HepG2 Assay for human Signal Transducer and Activator of Transcription 3 (STAT3) (AID 2282963). The note with it: HepG2, Attagene cis-factorial STAT3 reporter transcription; actives raise or lower the signal. The method in brief: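 Readout: fluorescent reporter mRNA fragments resolved by capillary electrophoresis. Setup: HepG2 transfected with MRTUs reporting endogenous transcription-factor activity, dosed 24 h. Gain or loss of signal fitted bidirectionally against DMSO control.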

The nature of assay [10]: ATG_TA_CIS: Attagene CIS-FACTORIAL HepG2 Assay for human TA Basal Promoter (AID 2282964). Particulars: HepG2 Attagene CIS-factorial TA basal promoter reporter; actives raise or lower the signal. The method in brief:
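Read-out: fluorescent reporter-transcript fragments resolved by capillary electrophoresis after RT-PCR and HpaI digestion. Source: HepG2 cells carrying transiently transfected multi-reporter cis constructs, treated 24 h. Endpoint fitted bidirectionally relative to DMSO.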

Assay [11] is described as follows: ATG_TCF_b_cat_CIS: Attagene CIS-FACTORIAL HepG2 Assay for human T-Cell-Factor with beta-catenin (TCF/b-cat) (AID 2282965). The note with it: HepG2 TCF/beta-catenin cis-reporter transcription, actives raise or lower the signal. The method in brief: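 HepG2, transient MRTU transfection, cis-element-driven reporters (endogenous TFs). 24 h compound exposure. Readout: reporter mRNA by RT-PCR + 6-FAM primer extension, HpaI digest, capillary electrophoresis. Gain/loss fit vs DMSO baseline.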

Assay [12] is described as follows: ATG_TAL_CIS: Attagene CIS-FACTORIAL HepG2 Assay for human TAL Basal Promoter (AID 2282966).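 Also: background control endpoint measuring basal TAL promoter reporter mRNA not a specific factor.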 The note with it: HepG2 Attagene cis-factorial TAL promoter reporter; actives raise or lower the signal. The method in brief: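 Basal-promoter background-control endpoint from a multiplexed HepG2 reporter panel. Cells were exposed 24 h, then reporter mRNA was read by RT-PCR/CE fluorescence and fitted in both directions relative to DMSO.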

Assay [13] can be described thus: ATG_TGFb_CIS: Attagene CIS-FACTORIAL HepG2 Assay for human Transforming Growth Factor (TGF) (AID 2282967). The note with it: HepG2 Attagene CIS TGFb reporter, mRNA transcription; actives raise or lower the signal. An outline of the steps:
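Transient MRTU transfection of HepG2 (FuGene 6). Dose 24 h. TriZol RNA, oligo(dT) RT, PCR, 6-FAM primer extension, HpaI cut, CE. Bidirectional fit, DMSO = baseline.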

Assay [14] deals with Estrogen receptor (Homo sapiens) (UniProt P03372). In words: ATG_ERa_TRANS: Attagene TRANS-FACTORIAL HepG2 Assay for human Estrogen Receptor alpha (ERa) (AID 2282970; active = hit-call score of the fitted dose curve at least 0.9, where 1 is the maximum). Particulars: HepG2 Attagene TRANS ERa GAL4 reporter, mRNA. An outline of the steps: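 Gal4-fusion ERa transactivation, measured as reporter transcript level in transiently transfected HepG2 cells. Exposure 24 h; RT-PCR plus capillary electrophoresis with fluorescence detection.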

For assay [15], the target named is Steroid hormone receptor ERR1 (Homo sapiens) (UniProt P11474). Description: ATG_ERRa_TRANS: Attagene TRANS-FACTORIAL HepG2 Assay for human Estrogen-Related Receptor alpha (ERRa) (AID 2282971; active = hit-call score of the fitted dose curve at least 0.9, where 1 is the maximum). The note with it: HepG2 Attagene TRANS reporter, ERRa transactivation. An outline of the steps:
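HepG2 cells transiently transfected with GAL4-UAS reporter units and chimeric NR-Gal4 constructs; after 24 hour compound incubation, reporter mRNA quantified by RT-PCR, fluorescent labelling and capillary electrophoresis, gain of signal versus DMSO.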

Assay [16] deals with X-box-binding protein 1 (Homo sapiens) (UniProt P17861). In words: ATG_Xbp1_CIS: Attagene CIS-FACTORIAL HepG2 Assay for human X-box Binding Protein 1 (XBP1) (AID 2282972). Particulars: HepG2 XBP1 cis-element reporter, Attagene multiplex; actives raise or lower the signal. An outline of the steps:
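Changes in reporter transcript abundance, read by RT-PCR and capillary electrophoresis, reflect endogenous transcription factor activity. Transfected HepG2 cells received compound for 24 hours; DMSO defined baseline for bidirectional analysis.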

Assay [17] in a line: ATG_M_19_TRANS: Attagene TRANS-FACTORIAL HepG2 Assay for M19 Transcription Factor (Internal Marker) (AID 2282974; active = hit-call score of the fitted dose curve at least 0.9, where 1 is the maximum). Particulars: HepG2 Attagene TRANS-FACTORIAL M19 internal marker reporter. The method in brief: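 Reporter mRNA induction was measured in transfected HepG2 cells 24 h after dosing. Endpoint fitted upward relative to DMSO and serves as a background control within the multiplexed TRANS panel.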

Assay [18] in a line: ATG_VDRE_CIS: Attagene CIS-FACTORIAL HepG2 Assay for human Vitamin D Receptor Element (VDRE) (AID 2282968). The note with it: HepG2 VDRE cis-reporter transcription, actives raise or lower the signal. The method in brief:
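Transient MRTU transfection of HepG2, 24 h compound exposure. Readout: reporter transcripts via RT-PCR and capillary electrophoresis, fluorescence. Bidirectional fit vs DMSO.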

In assay [19] the target is Nuclear receptor subfamily 1 group I member 3 (Homo sapiens) (UniProt Q14994). Description: ATG_CAR_TRANS: Attagene TRANS-FACTORIAL HepG2 Assay for human Constitutive Androstane Receptor (CAR) (AID 2282969; active = hit-call score of the fitted dose curve at least 0.9, where 1 is the maximum;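 also: activators raise reporter mRNA above DMSO so AC50 marks induction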). The note with it: HepG2 Attagene TRANS-FACTORIAL CAR reporter. An outline of the steps: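 Transiently transfected HepG2, multiplex TRANS reporters (CAR-Gal4 chimera driving GAL4-UAS reporter). 24 h dosing. Readout: reporter transcript by RT-PCR + capillary electrophoresis, fluorescence intensity; positive direction vs DMSO.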

A short description of assay [20]: ATG_GAL4_TRANS: Attagene TRANS-FACTORIAL HepG2 Assay for GAL4 (Internal Marker) (AID 2282976; active = hit-call score of the fitted dose curve at least 0.9, where 1 is the maximum). The note with it: HepG2 Attagene TRANS GAL4 internal marker reporter. An outline of the steps:
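Background-control readout: GAL4-UAS reporter transcript in transiently transfected HepG2 cells after 24 h compound exposure. Measured by RT-PCR, 6-FAM primer extension, HpaI digest and capillary electrophoresis; gain-of-signal fit versus DMSO.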

Inconclusive results are not listed. The source made the active and inactive calls. The calls were made as follows, unless noted: active = hit-call score of the fitted dose curve at least 0.9, where 1 is the maximum; inactive = score below 0.9.

Chain of Signal transducer and activator of transcription 3 (Homo sapiens) (P40763 whole entry, looked up, the tested form may be a part): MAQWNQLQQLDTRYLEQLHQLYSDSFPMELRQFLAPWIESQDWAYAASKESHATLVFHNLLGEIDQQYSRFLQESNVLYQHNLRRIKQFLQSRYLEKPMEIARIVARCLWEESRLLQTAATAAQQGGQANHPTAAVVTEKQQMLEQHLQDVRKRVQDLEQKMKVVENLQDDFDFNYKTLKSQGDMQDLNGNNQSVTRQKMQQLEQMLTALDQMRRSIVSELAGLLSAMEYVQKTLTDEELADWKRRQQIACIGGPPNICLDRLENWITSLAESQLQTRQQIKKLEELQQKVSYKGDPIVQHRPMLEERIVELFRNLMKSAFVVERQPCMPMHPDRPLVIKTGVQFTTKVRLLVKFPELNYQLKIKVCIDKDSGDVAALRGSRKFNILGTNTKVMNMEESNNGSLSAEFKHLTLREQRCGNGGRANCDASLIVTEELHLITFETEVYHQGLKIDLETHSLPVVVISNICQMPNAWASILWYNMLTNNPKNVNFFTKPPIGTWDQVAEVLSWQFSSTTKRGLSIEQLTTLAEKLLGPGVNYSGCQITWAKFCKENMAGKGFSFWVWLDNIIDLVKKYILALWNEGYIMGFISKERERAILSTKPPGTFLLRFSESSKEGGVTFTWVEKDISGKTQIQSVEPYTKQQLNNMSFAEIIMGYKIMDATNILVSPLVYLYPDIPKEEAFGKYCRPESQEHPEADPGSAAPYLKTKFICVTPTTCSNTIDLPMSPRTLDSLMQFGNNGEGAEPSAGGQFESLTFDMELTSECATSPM
Chain of X-box-binding protein 1 (Homo sapiens) (P17861 whole entry, looked up): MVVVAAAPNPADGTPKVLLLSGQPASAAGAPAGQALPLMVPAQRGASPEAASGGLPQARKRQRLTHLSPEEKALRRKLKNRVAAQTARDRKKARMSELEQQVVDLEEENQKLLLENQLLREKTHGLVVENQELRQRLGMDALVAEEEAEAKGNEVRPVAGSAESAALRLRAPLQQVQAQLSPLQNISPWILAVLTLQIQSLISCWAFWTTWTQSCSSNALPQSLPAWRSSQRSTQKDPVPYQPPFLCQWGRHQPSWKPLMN
Chain of Transcription factor Sp1 (Homo sapiens) (P08047 whole entry, looked up): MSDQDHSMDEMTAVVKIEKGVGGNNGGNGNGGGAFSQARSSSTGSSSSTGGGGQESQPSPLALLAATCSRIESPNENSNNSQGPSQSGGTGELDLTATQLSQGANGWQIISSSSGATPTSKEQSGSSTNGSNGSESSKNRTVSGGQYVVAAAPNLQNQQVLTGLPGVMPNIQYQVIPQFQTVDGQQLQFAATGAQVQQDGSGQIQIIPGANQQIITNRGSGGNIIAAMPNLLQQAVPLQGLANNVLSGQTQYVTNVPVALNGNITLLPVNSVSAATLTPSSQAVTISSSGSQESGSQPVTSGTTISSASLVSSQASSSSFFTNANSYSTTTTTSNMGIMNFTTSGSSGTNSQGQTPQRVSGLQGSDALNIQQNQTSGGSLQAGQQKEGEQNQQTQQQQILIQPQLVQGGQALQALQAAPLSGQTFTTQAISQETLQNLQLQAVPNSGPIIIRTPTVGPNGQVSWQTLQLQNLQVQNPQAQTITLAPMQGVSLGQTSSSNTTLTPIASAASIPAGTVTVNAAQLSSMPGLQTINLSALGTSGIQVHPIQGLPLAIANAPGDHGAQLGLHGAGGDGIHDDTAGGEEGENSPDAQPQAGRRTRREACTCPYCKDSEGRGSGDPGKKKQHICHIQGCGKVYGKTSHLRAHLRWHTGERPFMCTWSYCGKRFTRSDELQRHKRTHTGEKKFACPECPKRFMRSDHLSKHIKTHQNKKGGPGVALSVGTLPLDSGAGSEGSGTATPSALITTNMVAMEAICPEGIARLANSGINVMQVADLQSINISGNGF
Chain of Paired box protein Pax-6 (Homo sapiens) (P26367 whole entry, looked up): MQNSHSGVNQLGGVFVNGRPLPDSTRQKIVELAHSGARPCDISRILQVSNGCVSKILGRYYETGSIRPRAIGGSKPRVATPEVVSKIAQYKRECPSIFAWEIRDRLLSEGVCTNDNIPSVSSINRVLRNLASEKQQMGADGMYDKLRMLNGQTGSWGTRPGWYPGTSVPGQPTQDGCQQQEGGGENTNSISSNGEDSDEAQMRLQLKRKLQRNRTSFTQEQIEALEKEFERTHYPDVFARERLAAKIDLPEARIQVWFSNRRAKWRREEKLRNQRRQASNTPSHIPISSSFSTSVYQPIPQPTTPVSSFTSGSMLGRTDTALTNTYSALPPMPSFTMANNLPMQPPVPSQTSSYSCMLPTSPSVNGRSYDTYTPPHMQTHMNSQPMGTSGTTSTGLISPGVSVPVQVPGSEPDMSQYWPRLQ
Chain of Estrogen receptor (Homo sapiens) (P03372 whole entry, looked up, the tested form may be a part): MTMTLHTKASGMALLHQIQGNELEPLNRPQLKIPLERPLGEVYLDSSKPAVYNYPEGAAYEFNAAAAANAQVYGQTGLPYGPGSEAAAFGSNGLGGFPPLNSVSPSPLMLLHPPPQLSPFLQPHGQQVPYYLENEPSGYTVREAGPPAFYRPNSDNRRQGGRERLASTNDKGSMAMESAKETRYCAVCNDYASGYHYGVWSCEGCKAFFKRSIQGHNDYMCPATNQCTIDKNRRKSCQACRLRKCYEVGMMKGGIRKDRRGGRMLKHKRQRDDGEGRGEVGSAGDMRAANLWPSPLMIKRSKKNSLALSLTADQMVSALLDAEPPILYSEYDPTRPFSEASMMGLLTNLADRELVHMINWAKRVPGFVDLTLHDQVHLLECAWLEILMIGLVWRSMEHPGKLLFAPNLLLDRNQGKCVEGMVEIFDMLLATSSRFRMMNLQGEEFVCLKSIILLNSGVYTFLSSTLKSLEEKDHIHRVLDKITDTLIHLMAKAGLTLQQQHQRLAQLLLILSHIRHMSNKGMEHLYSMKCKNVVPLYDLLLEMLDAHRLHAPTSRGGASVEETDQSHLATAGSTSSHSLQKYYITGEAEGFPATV
Chain of Nuclear receptor subfamily 1 group I member 3 (Homo sapiens) (Q14994 whole entry, looked up, the tested form may be a part): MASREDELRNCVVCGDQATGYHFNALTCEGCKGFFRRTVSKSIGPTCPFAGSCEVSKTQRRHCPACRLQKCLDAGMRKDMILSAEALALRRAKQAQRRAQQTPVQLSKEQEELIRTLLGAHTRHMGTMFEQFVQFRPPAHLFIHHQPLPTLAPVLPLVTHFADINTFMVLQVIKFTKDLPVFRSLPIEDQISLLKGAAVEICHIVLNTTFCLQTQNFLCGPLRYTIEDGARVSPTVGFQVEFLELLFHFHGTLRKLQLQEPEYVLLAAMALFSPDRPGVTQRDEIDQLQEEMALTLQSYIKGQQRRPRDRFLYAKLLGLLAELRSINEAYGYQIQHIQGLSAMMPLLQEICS
Chain of Steroid hormone receptor ERR1 (Homo sapiens) (P11474 whole entry, looked up, the tested form may be a part): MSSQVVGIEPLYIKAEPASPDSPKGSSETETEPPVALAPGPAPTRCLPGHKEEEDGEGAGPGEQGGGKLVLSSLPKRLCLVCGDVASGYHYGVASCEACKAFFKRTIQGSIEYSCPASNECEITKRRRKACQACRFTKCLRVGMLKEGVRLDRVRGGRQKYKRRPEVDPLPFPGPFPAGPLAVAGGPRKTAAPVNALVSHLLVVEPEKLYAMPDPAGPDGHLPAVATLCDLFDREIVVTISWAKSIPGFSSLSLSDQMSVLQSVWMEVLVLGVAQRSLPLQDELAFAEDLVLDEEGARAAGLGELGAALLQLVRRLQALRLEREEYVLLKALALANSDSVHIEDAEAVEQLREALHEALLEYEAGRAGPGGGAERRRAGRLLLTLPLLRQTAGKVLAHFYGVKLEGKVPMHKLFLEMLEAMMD

`OCCCc1ccccc1`: the outcome in assay [1], in assay [2], in [3], in assay [4], in [5] and in assay [6] was inactive. Moreover, the compound was classed as inactive in assay [7], in assay [8], in assay [9], in assay [10], in assay [11] and in assay [12]. The compound was classed as inactive in [13], in [14], in assay [15], in assay [16] and in assay [17].

`C=CC(=O)NCOCCCC`: the result in [1], in [2], in assay [4], in assay [5], in assay [7] and in assay [8] was inactive. Besides, the call in assay [9], in assay [10], in [11], in assay [12], in assay [13] and in assay [19] was inactive. The AC50 (in general, the concentration giving half of the maximal activity seen) in assay [3] is 36.7 µM (active); in assay [18], 49.8 µM (active).

As for `C=CC(=O)OCCCCCCOC(=O)C=C`, the result in assay [1], in [3], in assay [4], in assay [6], in [7] and in assay [11] was inactive. For the same compound, the outcome in assay [12], in [13], in assay [14] and in assay [17] was inactive. Besides, the AC50 was 75.7 µM (active) in assay [2], 100 µM (active) in [8], 25.6 µM (active) in assay [18] and 26.6 µM (active) in assay [16].

In the case of `CCc1cccc(C)c1N(C(=O)CS(=O)(=O)O)C(C)COC` (stereo unspecified), the outcome in assay [1], in assay [2], in assay [4], in [6], in [7] and in assay [8] was inactive. Moreover, the compound was classed as inactive in assay [9], in assay [10], in assay [11], in assay [12], in assay [13] and in assay [18]. Besides, the outcome in [16] and in [20] was inactive. Moreover, the concentration at half-maximal activity (AC50) is 29.2 µM (active) in assay [3] and 56.2 µM (active) in [14].
